Screening results deposited in PubChem by National Center for Advancing Translational Sciences (NCATS).
Compounds with a hit are over-represented: about 10% of the library has one in this group of screens.
BAZ2B inh = BAZ2B (human) inhibition; Q9UIF8; AlphaScreen BAZ2B-H3K14Ac peptide displacement; 360,000 compounds, 4.4% hits; AID 504333; Potency, µM (doses to about 114 µM), for inactives: at the highest dose activity change, negative = inhibition, hits mostly inhibitors; also: % is scaled to controls: 0 for no effect and ±100 for the full control effect; nearly all actives have a fitted effect of over 60% in size
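Inhibition is scored as reduced AlphaScreen emission. The BAZ2B/b-H3(5-23)K14Ac complex (50 nM each) in PBS pH 7.4, 0.01% Tween-20 meets compound (up to 110 uM) for 30 min at RT before bead addition.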
GLS inh = inhibitors of human glutaminase (GLS); O94925; GLS enzymatic activity, qHTS titration; Potency, µM (doses to about 45.5 µM), inactives show top-dose activity change, negative = inhibition, most hits filed as inhibitors; 410,000 compounds, 0.21% hits; also: % is scaled to controls: 0 for no effect and ±100 for the full control effect
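hKGA in 45 mM KH2PO4 pH 8.2, 0.02% Tween-20 with pin-transferred compounds; 1 mM L-glutamine (stock) plus glutamate oxidase/HRP/Amplex Red coupling added. Fluorescence read initially and after 30 min at RT.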
JMJD2A Tudor = blocks the human JMJD2A Tudor domain; O75164; AlphaScreen JMJD2A-Tudor / H3K4me3 peptide binding; Potency, µM (doses to about 114 µM), for inactives: top-dose activity change, negative = inhibition, usual class: inhibitors; 390,000 compounds, 4.4% hits; also: % is scaled to controls: 0 for no effect and ±100 for the full control effect; nearly all actives have a fitted effect of over 50% in size
HP1b binding inh = blocks HP1-beta chromodomain binding to methylated histone tails; Potency, µM (doses to about 114 µM), without a hit: at the highest dose activity change, negative = inhibition, hits mostly inhibitors; P83916; 390,000 compounds, 0.56% hits; AlphaScreen HP1-beta / biotin-H3K9me3 peptide binding; also: nearly all actives have a fitted effect of over 70% in size
Target sequence (P83916 whole entry, looked up): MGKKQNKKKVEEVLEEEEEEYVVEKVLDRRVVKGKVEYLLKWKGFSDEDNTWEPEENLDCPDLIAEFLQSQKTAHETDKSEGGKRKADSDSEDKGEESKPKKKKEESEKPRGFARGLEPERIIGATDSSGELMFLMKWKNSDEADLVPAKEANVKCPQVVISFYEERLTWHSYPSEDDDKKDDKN
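Compound inhibition of the preformed complex between 50 nM HP1-beta and 50 nM biotinylated H3K9me3 peptide was read by AlphaScreen. Buffer was PBS pH 7.4 with 0.01% Tween-20. Incubations ran 30 min at room temperature, with 10 ug/mL donor/acceptor beads.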
G9a block = inhibitors of human histone lysine methyltransferase G9a | Q96KQ7 | G9a H3K9 monomethylation, AlphaScreen, 2 h | Potency, µM (top dose mostly 102 µM), for the others: at the highest dose activity, negative = inhibition, most hits filed as inhibitors | 350,000 compounds, 8.8% hits; also: % is scaled to controls: 0 for no effect and ±100 for the full control effect; nearly all actives have a fitted effect of over 75% in size
Target sequence (Q96KQ7 913-1193 limits assumed): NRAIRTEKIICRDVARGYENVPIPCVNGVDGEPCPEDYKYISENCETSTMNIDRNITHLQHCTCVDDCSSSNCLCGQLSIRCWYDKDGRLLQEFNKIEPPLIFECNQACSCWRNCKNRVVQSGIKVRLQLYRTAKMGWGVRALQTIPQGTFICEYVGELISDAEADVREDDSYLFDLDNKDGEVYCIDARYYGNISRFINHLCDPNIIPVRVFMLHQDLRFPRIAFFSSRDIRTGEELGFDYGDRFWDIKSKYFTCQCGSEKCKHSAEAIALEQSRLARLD
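AlphaScreen detection with an anti-monomethyl H3K9 antibody quantified product after a 2 h room-temperature reaction containing 500 nM biotinylated H3K9 peptide, 20 µM SAM and 20 nM enzyme, which had been preincubated 15 min with compound.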
Numbers without * were called inactive; ? = inconclusive; · = no result shown; ! = not confirmed by another sample; [ ] = remark or other dose. Calls follow the shape of the dose curve; as a rule, active = well fitted curve in the direction sought with a large enough effect; inconclusive = small, poorly fitted or top-dose-only effect, or another doubt; inactive = no such curve, though single readings can be large; an effect the other way counts as inactive or inconclusive. Potency is read from the fitted curve at half-maximal effect.

SMILES	BAZ2B inh	GLS inh	JMJD2A Tudor	HP1b binding inh	G9a block
CCNC(=O)CC1S/C(=N/N=C(\C)c2ccccc2)NC1=O (stereo unspecified)	-25%	4%	?	20%	47%
COc1ccc(-n2ccc(=O)c(C(=O)Nc3ccc(S(=O)(=O)Nc4nccs4)cc3)n2)cc1	?	1%	56µM*	-11%	?
CCCCC(=O)NC1(C(F)(F)F)C(=O)Nc2c1c(=O)[nH]c(=O)n2-c1ccc(C)c(C)c1 (stereo unspecified)	-3%	0%	-15%	9%	-43%[59 µM]
S=c1[nH]nc(-c2ccco2)n1/N=C/c1ccc(Cl)c(Cl)c1	-12%	?	79µM*	-12%	1.6µM*
CC(=O)Nc1cc(C(=O)N2CCOCC2)ccc1S(=O)(=O)c1ccc(C)cc1	2%	-4%	2%	44%	23%[0.501 µM]
O=C(CN(Cc1ccccc1)C1=NCCS1)c1ccccc1	10%	8%	-14%	28%	50µM*
OCCC1CN(Cc2cccc(C(F)(F)F)c2)CCN1Cc1ccccc1 (stereo unspecified)	-13%	2%	-9%[11.4 µM]	2%	-21%
Cc1c(Cc2ccccc2)sc(NC(=O)/C=C/c2cccc3ccccc23)c1C(N)=O	-11%	?	40µM*	-3%	20µM*
COc1cc(/C=C2\SC(=S)N(NC(=O)c3cccc(O)c3)C2=O)ccc1O	35µM*	0%	?	45µM*	35µM*
Cc1ccc2c(c1)C(=O)CCN2	8%	34%	-4%	20%	?
O=C(c1[nH]c(C(F)(F)F)nc1-c1ccccc1)N1CCCCC1	·	9%	·	·	·
COc1cccc2[nH]c(C(=O)NN)c(N)c12	?	-26%	?	-17%	50µM*
CCCC(=O)c1ccc(N2CCOCC2)c(F)c1	9%	4%	6%	11%	-3%
Cc1cc2ccccc2n1CCNC(=O)c1cccc(Cl)c1	-17%	-7%	-24%	14%	-30%[59 µM]
CCCn1c(C)nc2cc(Cl)c(N3CCN(c4nc(-c5ccc(C)cc5)cs4)CC3)cc21	-4%	1%	-31%	-4%	·
Cc1cccc2sc(N(CCCN(C)C)C(=O)c3nc4ccccc4s3)nc12	-6%	8%	-14%	0%	10µM*
CCN1CCN(CCNC(=O)c2ccc3c(c2)N(Cc2ccc(F)cc2)C(=O)/C(=C/c2ccccc2)S3)CC1	40µM*	5%	?	?	?
C/C(=N\NC(=O)CN(c1ccccc1Br)S(C)(=O)=O)c1cccs1	-3%	5%	22µM*	-5%	·
COc1ccc(/C=C2\CCC(C3CCCC3)C2=O)cc1 (stereo unspecified)	13%	9%	-4%	4%	16%
COCCN1C=C2C(=O)C(C)(OC(=O)CCC(=O)OC)C(=O)C(Br)=C2C=C1c1ccc(OC)cc1 (stereo unspecified)	·	-1%	?	-8%	·
CCOc1cccc2oc(-c3ccccc3Cl)cc(=O)c12	·	·	·	·	19%
COc1ccc(NC(=O)CN(C)C(=O)c2cc(-c3ccc(Cl)cc3)nc3ccccc23)cc1	-22%	-11%	-28%	18%	?
CCOc1ccc(NC(=S)N(CCOC)C2CCN(C(C)C)CC2)cc1	-2%	5%	-15%	32%	1%
COc1cccc(C2=NOC(C(=O)NC(C)C)C2)c1 (stereo unspecified)	-8%	-2%	-8%	12%	-10%[12.7 µM]
CCCn1c(SCC(=O)N2CCN(c3ccccc3)CC2)nc2ccccc2c1=O	-26%	-14%	-27%	2%	8%[12.7 µM]
SMILES	BAZ2B inh	GLS inh	JMJD2A Tudor	HP1b binding inh	G9a block
Cc1c(C(=O)NCc2ccco2)oc2ccc(Br)cc12	?	-13%	-10%	10%	?
Cc1cc(SCC(=O)c2ccc(O)c(O)c2)n2nc(C)c(-c3ccccc3)c2n1	?	47%	-19%[11.4 µM]	4%	11µM*
COc1ccc(OCc2cnc(Cl)s2)cc1	-4%[57.1 µM]	4%	28%	65%	127%[59 µM]
O=C(NCc1ccc(Cl)cc1)c1ccc2c(c1)NC(=O)C(CS(=O)(=O)Cc1ccccc1Cl)N2 (stereo unspecified)	-15%	-21%	10%	6%	?
CCOc1cccc(C2c3c(oc4ccc(F)cc4c3=O)C(=O)N2c2cc(C)ccn2)c1 (stereo unspecified)	31%	-4%	-9%	70%	30%[59 µM]
OCCNc1nc(N2CCN(c3ccccc3)CC2)nc2ccccc12	-33%	23%	-25%	20%	79µM*
CCOc1cc(N2CCOCC2)c(OCC)cc1NC(=O)c1cc(S(=O)(=O)N2CCOCC2)ccc1Cl	?	33%	?	-16%	50µM*
N#CC(C#N)=C1NC(N)=C(C#N)C(c2ccccc2)=C1C#N	?	·	·	·	3.5µM*
Cc1ccc(Nc2nnc(-c3ccc4c(c3)OCO4)o2)c(C)c1	-10%	-16%	-11%	-14%	25µM*
CCOc1ccc(NC(=O)CN(C)C(=O)c2ccc(N3CCCCC3)c([N+](=O)[O-])c2)cc1OCC	?	-3%	?	-32%	50µM*
CCCCS(=O)(=O)Nc1ccc(C)cn1	-2%	-15%	-18%	?	7.1µM*
Fc1ccccc1NC(=S)Nc1cccc2cnccc12	-36%	5%	-36%	-30%	18µM*
Cc1cc(C)n2nc(C(=O)NNC(=O)c3ccccc3)nc2n1	?	-1%	?	33%	14µM*
S=c1[nH]ncn1/N=C/c1cccs1	-37%	7%	4.5µM*	32%	7.9µM*
CCN(C(=O)CCS(=O)(=O)c1cccc2nonc12)c1ccc(C)c(C)c1	-17%	-2%	-15%	9%	16µM*
C/C(=N\NC(=O)c1cccnc1)c1ccc(OC2OCCOC2Oc2ccc(/C(C)=N/NC(=O)c3cccnc3)cc2)cc1 (stereo unspecified)	-18%	?	14µM*	?	27%
CN1CCN(C(=O)CCN2C(=O)c3ccccc3C2=O)CC1	?	-2%	4%	49%	·
Cc1cc(C(=O)Nc2ccc(Br)cc2F)n(-c2ccccc2)n1	-4%	1%	-1%	52%	1%
CCCC(=O)Nc1nc2nc(-c3ccccc3)cc(=O)n2[nH]1	21%	-8%	-23%	24%	17%
CCOC(=O)c1cc2ccc(OC)cc2oc1=O	2%	4%	1%	12%	33%[0.501 µM]
O=C(Nc1ccccc1C(=O)OCc1cc(=O)n2ccsc2n1)c1ccccc1Cl	-9%	-1%	-6%	16%	-6%[12.7 µM]
Cc1ccc(CCNC(=O)Cn2ccc3cc(S(=O)(=O)N4CCCC4)ccc32)cc1	-8%	1%	-9%	50%	7%
Cc1c(O)nc(SCC(=O)Nc2cccc(C(F)(F)F)c2)n(-c2ccccc2)c1=O	-30%	11%	-23%	-3%	45µM*
O=C(O)COc1ccc(/C=N/NC(=O)C2CCCN2S(=O)(=O)c2ccc(Cl)cc2)cc1 (stereo unspecified)	3%	-2%	-6%	31%	45µM*
N/C(=N\OC(=O)N1c2ccccc2Sc2ccccc21)c1ccccc1	?	18%	?	11%	45µM*
